The values that follow come from PubChem BioAssay (NCI).

About 83,000 compounds went through this panel and 20% of them were active in at least one assay; those are over-represented in the sample as a whole.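 A percent growth of 40 corresponds to 60% growth inhibition; 0 means no net growth; -100 means all cells died. Active threshold: below 10.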 Values without a mark were called inactive. Calls of active or inactive are those of the source.

Common to all, as to experiment: NCI-60 one-dose screen, 48 h (100 = growth as untreated, 0 = no growth, -100 = all killed)
Conditions in all cases: 10 µM unless noted

Test [1] relates to SR leukemia.
The subject of test [2] is RPMI-8226 leukemia.
Test [3] relates to OVCAR-8 ovarian.
For test [4], the system named is OVCAR-5 ovarian.
Test [5] deals with OVCAR-4 ovarian.
Test [6] relates to SK-OV-3 ovarian.
In test [7] the test system is IGROV1 ovarian.
For test [8], the system named is OVCAR-3 ovarian.
Test [9] has as its system HS 578T breast.
For test [10], the system named is NCI/ADR-RES ovarian.

`COc1ccc(OC)c(CCn2cncc2-c2c[nH]c3cc(Br)ccc23)c1`: the growth in test [1] is 13.6%; in test [2], 16.7%; in [3] it was 24.7%; in test [4] it was 79.5%; in [5], 21.6%; in test [6], 38.8%. Moreover, the growth in test [7] was 47.9%; in test [8], 32.7%; in [9] it was 59.8%; in test [10], 19.4%.

Consider `C1=C(Cc2ccccc2)n2cnc3ncnc(c32)S1`, for which the growth was 36.8% in [1]; 28% in test [2]; 73.5% in test [3]; 70.5% in test [4]; 40.1% in [5]; 19.7% in [6]. Further, the growth was 86.8% in test [7], 15.8% in test [8], 75.3% in [9] and 56.7% in test [10].

Turning to `CN1CCC[C@@H]1CCO[C@](C)(c1ccccc1)c1ccc(Cl)cc1`, the growth in test [1] is 59.7%; in test [2] it was 70.4%; in [3] it was 88.1%; in [4], 73.6%; in [5], 75.6%; in test [6], 73.9%. Moreover, the growth in test [7] is 63.6%; in [8], 100%; in [9], 80.9%; in test [10], 76.5%.

As to `COc1cc(/C=N/OC(=O)Nc2ccccc2)cc(OC)c1OC`, the growth is 89.7% in [1]; 93.7% in test [2]; 113% in test [3]; 104% in test [4]; 105% in [5]; 104% in [6]. For the same molecule, the growth in [7] was 95.9%; in test [8], 114%; in test [9], 114%; in test [10], 109%.

In the case of `O=C(N/N=C/c1ccc(Cl)cc1Cl)c1ccccc1Nc1cccc(C(F)(F)F)c1`, the growth was 56.3% in test [1]; 58.4% in test [2]; 71.6% in [3]; 85.6% in [4]; 65.6% in test [5]; 97.4% in [6]. For the same molecule, the growth was 43.8% in test [7], 53.3% in test [8], 49.3% in test [9] and 73.4% in test [10].

As for `CCSc1nc(-c2ccc(F)cc2)c(C#N)c(=O)[nH]1`, the growth in test [1] is 118%; in [2], 105%; in test [3] it was 107%; in test [4] it was 95.9%; in [5], 103%; in test [6], 111%. Moreover, the growth in [7] was 107%; in test [8], 122%; in test [9], 117%; in [10] it was 103%.

Regarding `COc1cnc2c(c1)C(=O)c1c-2n(CCCN2CCNCC2)c(=O)c2cc(F)ccc12`, the growth in test [1] is -13.1% (active); in [2], -30.9% (active); in [3], 2.26% (active); in test [4] it was -0.468% (active); in test [5], 23%; in test [6] it was -12.7% (active). Also, the growth in test [7] was 23%; in test [8], 2.67% (active); in test [9], 38.6%; in [10], 18.8%.

In the case of `O[N+]1=CC=CCC1=S.On1ccccc1=S.[Zn]`, the growth in [1] is -4.29% (active); in test [2], -32.6% (active); in test [3], -50.4% (active); in [4], -83.1% (active); in test [5], -95.6% (active); in test [6], -96.6% (active). Moreover, the growth in [7] is -81.2% (active); in test [8], -97.4% (active); in [9], 7.55% (active); in test [10], -46.8% (active).

As to `Nc1nc(Nc2ccccc2SSc2ccccc2Nc2nc(N)nc(-c3ccc(I)cc3)n2)nc(-c2ccc(I)cc2)n1`, the growth in test [1] is 13.9%; in test [2] it was 61.4%; in test [3], 60.2%; in test [4], 84.9%; in test [5], 107%; in test [6] it was 116%. Besides, the growth is 50.3% in [7], 94.1% in test [8], 89.1% in test [9] and 49.6% in test [10].

On to `Cc1cc(=O)oc2cc(OCCn3c(C)nn(-c4ccc(Cl)cc4)c3=O)ccc12`, for which the growth in test [1] was 21.2%; in [2], 31%; in test [3] it was 17.7%; in test [4], 38.8%; in test [5] it was 67.1%; in test [6], 41.1%. Also, the growth was 59.7% in test [7], 14.8% in [8], 34.8% in test [9] and 24.7% in test [10].

For `CSc1nc2nc3c(c(-c4ccc(C)cc4)c2c(=O)[nH]1)CN(C)C/C3=C\c1ccc(C)cc1`, the growth was 86.9% in [1]; 84.2% in [2]; 105% in [3]; 115% in test [4]; 92.8% in [5]; 112% in test [6]. In addition, the growth in [7] was 96.8%; in test [8], 116%; in [9], 95.8%; in test [10] it was 94.7%.

Turning to `COc1cccc(CCN2C(=O)CCC3=C2CCC3=O)c1`, the growth in [1] was 102%; in test [2], 98.1%; in [3] it was 108%; in test [4], 104%; in test [5], 104%; in test [6] it was 102%. The growth is 103% in test [7], 114% in [8], 130% in test [9] and 104% in [10].

Consider `O=C1/C(=C\c2coc3ccccc3c2=O)c2ccccc2N1c1c(Cl)cccc1Cl`, for which the growth in test [1] is 19.5%; in [2], 10.2%; in [3], 31.6%; in test [4], 102%; in test [5] it was 49.5%; in [6], 74.8%. For the same molecule, the growth in test [7] was 48.7%; in test [8] it was 16.8%; in test [9], 27.4%; in test [10], 36.1%.

For the molecule `Cc1[nH]c(=O)[nH]c(=O)c1CCSSCCc1c(C)[nH]c(=O)[nH]c1=O`, the growth was 79.6% in test [1]; 104% in test [2]; 107% in test [3]; 110% in test [4]; 117% in test [5]; 103% in [6]. Further, the growth in [7] was 99.8%; in [8] it was 117%; in test [9], 142%; in test [10], 104%.

On to `c1ccc(CN=C(NCc2ccccc2)NCc2ccccc2)cc1`, for which the growth in [1] was 77.4%; in [2], 43.5%; in test [3] it was 56.4%; in test [4] it was 100%; in test [5], 30.2%; in test [6], 73.5%. Further, the growth was 60.4% in [7], 51.4% in test [8], 96.7% in test [9] and 86% in test [10].
